The target of test [1] is Glucocorticoid receptor (Homo sapiens) (UniProt P04150). Kind of test: GR-GFP Redistribution (AID 450;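 active means compounds whose dose series gives a full or clear partial fitted curve of increased nuclear translocation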; further: potency means the concentration at half of the fitted maximal effect). Conditions: U2OS GR-GFP nuclear translocation, laser cytometry, 2 h.
The target is the same in test [2]. Kind of test: GR-EFC Redistribution (AID 451; calls by dose curve; further: potency means the concentration at half of the fitted maximal effect). Conditions: CHO-K1 GR-EFC translocation, beta-gal luminescence, 2 h. Put shortly: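 CHO-K1 cells stably expressing nuclear-localized β-gal enzyme acceptor and GR fused C-terminally to the enzyme donor fragment; ligand-driven nuclear translocation restores β-gal by complementation. Compounds titrated up to 46 uM final, 2 h at 37 °C; luminescence read.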

For test [3], the target named is 3',5'-cyclic-AMP phosphodiesterase 4B (Homo sapiens) (UniProt Q07343). Kind of test: qHTS Assay for Inhibitors of PDE-IV (AID 607; active means well fitted activation curve with a large enough effect in the main read-out, with a control signal flat, not every such curve was filed as active; further: % of control where 0% means no effect). Put shortly: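 HEK293 ACTOne cells with CNG channel (1000/well), endogenous PDE4; membrane potential dye, compounds up to 22.9 uM final. Fluorescence Ex 535/Em 590; RO 20-1724 (100 uM final) as reference.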
For test [4], the target named is Cytochrome P450 3A4 (Homo sapiens) (UniProt P08684). Kind of test: qHTS Assay for Activators of Cytochrome P450 3A4 (AID 885). Further: nearly all actives have a fitted effect of over 65% in size. Put shortly:
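Human CYP3A4 (20 nM) with Luciferin-PPXE at 25 uM (its KM) in 200 mM KPO4; 10 min compound preincubation, then NADPH regeneration and 60 min reaction at RT. Luciferin read by luminescence; normalized to 57 uM ketoconazole full inhibition.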
A general note: In qHTS, concentration-response curves come from the screen itself.

Test [5] deals with Ubiquitin carboxyl-terminal hydrolase 1 (Homo sapiens) (UniProt O94782). Kind of test: Inhibitors of USP1/UAF1: Pilot qHTS (AID 504865).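 Further: rhodamine fluorescence freed from ubiquitin-rhodamine substrate followed over time; top concentration of the series differs between compounds; on the % scale 0 is the no-effect control and ±100 the full control effect; nearly all actives have a fitted effect of over 35% in size.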 Put shortly:
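1nM USP1/UAF1 + cpd, 15 min RT; start w/ Ub-Rho 150nM final; kinetic FL 480/540 nm, 6 reads q60 s. Buffer 50mM HEPES pH 7.8, 0.5mM EDTA, 1mM TCEP, 0.01% Tween-20, 0.1 mg/ml BSA.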

The target of test [6] is DNA dC->dU-editing enzyme APOBEC-3G (Homo sapiens) (UniProt Q9HC16). The experiment in a line: qHTS for inhibitors of Vif-A3G interactions: Validation (AID 588379). Further: 0% is about no effect. The method in brief:
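HeLa cells stably expressing Vif and A3G-eYFP, 700 cells/well, incubated overnight at 37 deg C, then exposed to compound overnight at 37 deg C. Inhibition of Vif-mediated degradation read as increased yellow fluorescence (Ex 488/Em 500-530) by laser-scanning cytometry.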

For test [7], the system named is Zika virus NS2B-NS3 protease. The experiment in a line: Primary screen GU AMC qHTS for Zika virus inhibitors (AID 1347154).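 Further: 0% = no-inhibitor control and -100% = no-enzyme control; nearly all actives have a fitted effect of over 70% in size.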 The method in brief: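 Unlinked Zika NS2B hydrophilic domain/NS3 protease domain noncovalent complex (25 nM final) in 10 mM Tris-HCl pH 8.0, 0.01% Tween 20, with AMC peptide substrate. Fluorescence (ex 340, em 450 nm) change over 15 min, room temperature; percent inhibition fitted to 4-parameter Hill equation.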

A short description of test [8]: Primary qHTS for small molecule stabilizers of the endoplasmic reticulum resident proteome: Secreted ER Calcium Modulated Protein (SERCaMP) assay (AID 1508630). Further: on the % scale 0 is the no-effect control and ±100 the full control effect. Put shortly:
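GLuc-SERCaMP-expressing SH-SY5Y cells, pretreated 16 h with compound, are challenged with thapsigargin to empty ER calcium stores; after 4 h, coelenterazine is added directly to the medium and luminescence is imaged.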

Test [9] in a line: AP1 Signaling Pathway (AID 357; active means well fitted curve in either direction with a large enough effect, not every such curve was filed as active;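 further: ME-180 reporter cells stimulated with EGF at its EC50 level; on the % scale 0 is the no-effect control and ±100 the full control effect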). The following applies: ME-180 AP-1-bla reporter, EGF-induced, beta-lactamase ratio, 5 h. The method in brief:
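Cells are seeded overnight, exposed to compound titrations and an EC50 level of EGF for 5 hours at 37 °C, then loaded with CCF4 dye for 2.5 hours. Beta-lactamase activity under the AP-1 element is read as a blue/green ratio.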

The target in test [10] is Cytochrome P450 1A2 (Homo sapiens) (UniProt P05177). The experiment in a line: p450-cyp1a2 (AID 410; calls by dose curve; further: potency means the concentration at half of the fitted maximal effect). Put shortly: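 Luminescent readout of luciferin formed from Luciferin-ME by human CYP1A2; data normalized against complete inhibition by 57 uM furafylline. Enzyme 20nM, substrate 100uM at Km, 100mM KPO4 buffer, 60 min reaction at room temperature.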
Test [11] in a line: NFAT Signaling Pathway (AID 444; active means well fitted curve in either direction with a large enough effect, not every such curve was filed as active;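 further: carbachol stimulus at about its EC50 of 1 µM final; on the % scale 0 is the no-effect control and ±100 the full control effect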). Conditions: Jurkat NFAT-bla M1, carbachol, beta-lactamase ratio, 5 h. The method in brief: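 Jurkat cells carrying an NFAT-driven β-lactamase reporter and co-transfected muscarinic M1 receptor were treated with compound plus carbachol (1 uM final, an EC50 level) for 5 h at 37 °C. CCF4 loading followed for 1 h at RT; 460/530 nm ratio gave %activity.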

A short description of test [12]: Stat Signaling Pathway (AID 446; active means well fitted curve in either direction with a large enough effect, not every such curve was filed as active;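 further: ME-180 cervical cancer cells given 40 pM IL-6 alongside compound; SIE-controlled beta-lactamase reporter measured as 460/530 nm FRET emission ratio; on the % scale 0 is the no-effect control and ±100 the full control effect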). The following applies: ME-180 SIE beta-lactamase reporter, IL-6 stimulated, 5 h. The method in brief: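 ME-180 cells carrying a SIE-driven beta-lactamase reporter are stimulated with 40 pM IL-6 for 5 h at 37C in the presence of compound. The 460/530 nm FRET substrate ratio is read after 2.5 h at RT. Data are normalised to 300 pM IL-6 and to 125 nM JAK inhibitor controls.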

Test [13] has as its target Mitogen-activated protein kinase 10 (Mus musculus) (UniProt Q61831). Kind of test: JNK3 AlphaScreen Assay (AID 530; active means well fitted curve in either direction with a large enough effect, not every such curve was filed as active). The method in brief:
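Inhibitors reduce antibody binding to phosphorylated biotin-cJun, lowering AlphaScreen luminescence. Lysates from HepG2 cells pre-activated by IL-1beta plus TNF-alpha supplied JNK3; compounds were titrated.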
Background: Alpha assays give light when donor and acceptor beads are brought close together.

In test [14] the target is Guanine nucleotide-binding protein G(i) subunit alpha-1 (Homo sapiens) (UniProt P63096). Kind of test: qHTS Assay for Inhibitors of RGS12 GoLoco Motif Activity (Green Fluorophore) (AID 879).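 Further: 0% = labeled peptide with Gαi1 and full inhibition = labeled peptide alone without protein; negative values mean loss of peptide binding seen as reduced polarization.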 The method in brief: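 Fluorescence polarization assay: 50 nM Gαi1 with 10 nM FITC-labeled RGS12 GoLoco peptide in 10 mM Tris pH 7.5, 150 mM NaCl, 0.1 mM GDP, 0.05% NP40, 10 min at room temperature with compound.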

A short description of test [15]: qHTS Assay for Identification of Small Molecule Agonists for Thrombopoietin (TPO) Signaling Pathway (AID 917). Further: on the % scale 0 is the no-effect control and ±100 the full control effect. The method in brief: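 Activators of TPO signaling were sought in murine Ba/F3 cells transfected with the human receptor, using a luciferase gene driven by the Glycoprotein IIb promoter; 24-hr compound exposure at 37 C alongside 26 pM TPO, in IL-3-free medium.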

Test [16] addresses Pyruvate kinase (Leishmania mexicana) (UniProt Q27686). The experiment in a line: qHTS Validation Assay for Inhibitors of Leishmania Mexicana Pyruvate Kinase (AID 945).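 Further: 0% = DMSO only neutral control wells.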 The method in brief: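 Eight-point qHTS titrations; enzyme 0.2 nM LmPYK (E451W mutant); substrates 0.5 mM PEP, 0.1 mM ADP; 7 mM MgCl2; 1 h room temperature; PKLight luminescence normalized to neutral control.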

Test [17] has as its target Pyruvate kinase PKM (Homo sapiens) (UniProt P14618). Kind of test: qHTS Assay for Activators of Human Muscle Pyruvate Kinase (AID 954; active means well fitted curve in the direction sought with a large enough effect, not every such curve was filed as active;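 further: 0% = uninhibited enzyme and -100% = no enzyme or full thiadiazolimine inhibition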). The method in brief: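 Purified human PKM2 (0.1 nM) with 0.5 mM PEP (Km) and 0.1 mM ADP in 50 mM imidazole pH 7.2, KCl, MgCl2, 1 h at room temperature; ATP formed read by coupled luciferase luminescence. Normalized to no-enzyme/110 uM thiadiazolimine inhibition; 0.3 nM enzyme column for activation.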

Test [18] addresses alpha-glucosidase (Oryza sativa, rice) (UniProt Q653V4). The experiment in a line: Counterscreen for Glucocerebrosidase Inhibitors: qHTS Assay for Rice alpha-Glucosidase at pH 5.0 (AID 997).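 Further: 0% = full activity with enzyme and -100% = basal without enzyme.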 The method in brief:
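Rice alpha-glucosidase (4 nM final) with 400 uM 4-methylumbelliferyl-alpha-D-glucopyranoside in citrate buffer pH 5.0, 20 min at room temperature, stopped at pH 10; fluorescence 365/440 nm, compounds 0.7 nM–77 uM, AC50 from Hill fits.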

The target in test [19] is Cytochrome P450 2C19 (Homo sapiens) (UniProt P33261). Kind of test: qHTS Assay for Inhibitors and Substrates of Cytochrome P450 2C19 (AID 899). Further: potency means the concentration at half of the fitted maximal effect; nearly all actives have a fitted effect of over 60% in size. Put shortly: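 Human CYP2C19 (5nM) with Luciferin-H EGE at 10uM (its KM) in 50mM KPO4 was preincubated with compound for 10 min at 37C. NADPH regeneration started a 60 min 37C reaction. Luciferin was read by luminescence, normalized to 57uM ketoconazole.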

Test [20] can be described thus: qHTS Assay for Lipid Storage Modulators (AID 1519; calls by dose curve). Conditions: Drosophila S3 cells, BODIPY lipid droplet/cell ratio, laser cytometry, cells loaded with oleic acid; for activity change, negative = inhibition: at 57.5 µM (top of the series). Put shortly:
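Cells seeded at 5,000 per well were treated with compounds over a concentration series and loaded with oleic acid (400 uM, as added). Lipid droplet fluorescence (488 nm excitation, 500-530 nm channel) was read by laser-scanning cytometry and normalized to 20 uM Triacsin C.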

Setting [21] is: measured here: cell count channel max response.
Where [22] appears, read: measured here: lipid channel max response.

Several values for one entry are separate records, joined by “and”; a condition that tells them apart may be missing. Equal entries are not always repeated. Inconclusive results are not listed. Activity calls are given as the source filed them. Unless noted, the call rests on the fitted dose curve; in most records, active means well fitted curve in the direction sought with a large enough effect; inconclusive means small, poorly fitted or top-dose-only effect, or another doubt; inactive means no such curve, though single readings can be large; an effect the other way counts as inactive or inconclusive. Bounds are passed on as bounds.

Sequence of Ubiquitin carboxyl-terminal hydrolase 1 (Homo sapiens) (O94782 whole entry, looked up): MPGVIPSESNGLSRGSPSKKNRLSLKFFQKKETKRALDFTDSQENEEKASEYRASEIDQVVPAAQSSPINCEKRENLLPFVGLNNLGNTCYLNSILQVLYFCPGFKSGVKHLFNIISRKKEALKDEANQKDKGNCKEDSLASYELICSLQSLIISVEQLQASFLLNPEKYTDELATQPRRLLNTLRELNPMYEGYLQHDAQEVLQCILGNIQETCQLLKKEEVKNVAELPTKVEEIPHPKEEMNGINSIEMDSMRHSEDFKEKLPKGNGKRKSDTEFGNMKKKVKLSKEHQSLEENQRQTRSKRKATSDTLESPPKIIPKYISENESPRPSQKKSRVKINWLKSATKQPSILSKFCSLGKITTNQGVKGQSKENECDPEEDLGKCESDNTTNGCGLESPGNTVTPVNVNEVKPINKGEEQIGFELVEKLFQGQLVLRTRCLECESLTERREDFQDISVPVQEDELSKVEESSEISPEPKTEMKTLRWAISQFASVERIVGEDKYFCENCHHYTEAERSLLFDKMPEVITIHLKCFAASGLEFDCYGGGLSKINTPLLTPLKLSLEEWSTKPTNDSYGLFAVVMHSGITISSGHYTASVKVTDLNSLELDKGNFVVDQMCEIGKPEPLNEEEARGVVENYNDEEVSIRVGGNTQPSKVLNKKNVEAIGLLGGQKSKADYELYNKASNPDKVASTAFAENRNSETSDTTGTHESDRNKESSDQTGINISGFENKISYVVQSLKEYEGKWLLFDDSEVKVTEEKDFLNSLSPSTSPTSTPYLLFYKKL
Sequence of 3',5'-cyclic-AMP phosphodiesterase 4B (Homo sapiens) (Q07343 whole entry, looked up): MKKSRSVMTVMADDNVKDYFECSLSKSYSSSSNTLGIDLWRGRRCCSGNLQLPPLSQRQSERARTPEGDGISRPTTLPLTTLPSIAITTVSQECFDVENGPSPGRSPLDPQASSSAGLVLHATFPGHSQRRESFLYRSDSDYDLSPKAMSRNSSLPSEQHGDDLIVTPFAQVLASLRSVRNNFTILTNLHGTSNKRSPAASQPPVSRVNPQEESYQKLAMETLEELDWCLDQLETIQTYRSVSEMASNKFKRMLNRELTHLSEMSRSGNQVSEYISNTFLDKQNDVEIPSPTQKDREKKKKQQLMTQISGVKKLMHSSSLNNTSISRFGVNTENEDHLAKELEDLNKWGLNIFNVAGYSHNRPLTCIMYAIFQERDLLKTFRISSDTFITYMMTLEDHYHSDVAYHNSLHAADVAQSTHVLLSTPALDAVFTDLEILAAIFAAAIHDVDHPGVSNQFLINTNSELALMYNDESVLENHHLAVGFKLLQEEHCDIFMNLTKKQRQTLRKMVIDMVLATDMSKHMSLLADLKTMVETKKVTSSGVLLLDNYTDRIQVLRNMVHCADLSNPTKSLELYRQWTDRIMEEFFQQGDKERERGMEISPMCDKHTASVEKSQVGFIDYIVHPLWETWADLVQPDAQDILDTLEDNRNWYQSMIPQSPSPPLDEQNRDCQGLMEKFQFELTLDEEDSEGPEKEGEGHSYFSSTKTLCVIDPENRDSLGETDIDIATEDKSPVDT
Sequence of Cytochrome P450 1A2 (Homo sapiens) (P05177 whole entry, looked up): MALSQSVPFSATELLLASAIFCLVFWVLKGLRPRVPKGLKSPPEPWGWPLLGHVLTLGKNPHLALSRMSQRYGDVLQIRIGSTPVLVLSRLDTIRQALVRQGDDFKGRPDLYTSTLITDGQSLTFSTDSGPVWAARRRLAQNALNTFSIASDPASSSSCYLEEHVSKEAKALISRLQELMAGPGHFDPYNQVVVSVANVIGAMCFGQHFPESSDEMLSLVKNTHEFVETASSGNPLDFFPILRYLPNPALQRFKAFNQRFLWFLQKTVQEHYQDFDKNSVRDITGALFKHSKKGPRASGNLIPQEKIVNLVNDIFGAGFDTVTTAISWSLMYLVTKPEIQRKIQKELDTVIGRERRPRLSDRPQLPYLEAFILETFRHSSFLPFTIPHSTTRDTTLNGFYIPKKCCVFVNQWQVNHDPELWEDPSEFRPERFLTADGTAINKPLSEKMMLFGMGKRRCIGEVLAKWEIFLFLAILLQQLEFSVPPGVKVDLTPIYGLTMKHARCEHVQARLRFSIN
Sequence of Cytochrome P450 3A4 (Homo sapiens) (P08684 whole entry, looked up): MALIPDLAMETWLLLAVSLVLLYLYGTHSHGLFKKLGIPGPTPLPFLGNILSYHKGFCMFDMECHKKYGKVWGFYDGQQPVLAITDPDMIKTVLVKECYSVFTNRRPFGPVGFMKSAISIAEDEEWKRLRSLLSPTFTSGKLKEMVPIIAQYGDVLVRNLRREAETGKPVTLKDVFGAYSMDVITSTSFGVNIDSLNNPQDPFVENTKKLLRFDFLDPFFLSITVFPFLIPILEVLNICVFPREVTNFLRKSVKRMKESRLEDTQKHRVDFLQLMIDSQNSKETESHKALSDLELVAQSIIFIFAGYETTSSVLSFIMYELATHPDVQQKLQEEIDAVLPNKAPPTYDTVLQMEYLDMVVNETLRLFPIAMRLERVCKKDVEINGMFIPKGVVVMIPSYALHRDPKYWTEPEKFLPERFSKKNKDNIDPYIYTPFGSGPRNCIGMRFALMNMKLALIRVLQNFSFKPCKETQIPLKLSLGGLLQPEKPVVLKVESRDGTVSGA
Sequence of Glucocorticoid receptor (Homo sapiens) (P04150 whole entry, looked up, the tested form may be a part): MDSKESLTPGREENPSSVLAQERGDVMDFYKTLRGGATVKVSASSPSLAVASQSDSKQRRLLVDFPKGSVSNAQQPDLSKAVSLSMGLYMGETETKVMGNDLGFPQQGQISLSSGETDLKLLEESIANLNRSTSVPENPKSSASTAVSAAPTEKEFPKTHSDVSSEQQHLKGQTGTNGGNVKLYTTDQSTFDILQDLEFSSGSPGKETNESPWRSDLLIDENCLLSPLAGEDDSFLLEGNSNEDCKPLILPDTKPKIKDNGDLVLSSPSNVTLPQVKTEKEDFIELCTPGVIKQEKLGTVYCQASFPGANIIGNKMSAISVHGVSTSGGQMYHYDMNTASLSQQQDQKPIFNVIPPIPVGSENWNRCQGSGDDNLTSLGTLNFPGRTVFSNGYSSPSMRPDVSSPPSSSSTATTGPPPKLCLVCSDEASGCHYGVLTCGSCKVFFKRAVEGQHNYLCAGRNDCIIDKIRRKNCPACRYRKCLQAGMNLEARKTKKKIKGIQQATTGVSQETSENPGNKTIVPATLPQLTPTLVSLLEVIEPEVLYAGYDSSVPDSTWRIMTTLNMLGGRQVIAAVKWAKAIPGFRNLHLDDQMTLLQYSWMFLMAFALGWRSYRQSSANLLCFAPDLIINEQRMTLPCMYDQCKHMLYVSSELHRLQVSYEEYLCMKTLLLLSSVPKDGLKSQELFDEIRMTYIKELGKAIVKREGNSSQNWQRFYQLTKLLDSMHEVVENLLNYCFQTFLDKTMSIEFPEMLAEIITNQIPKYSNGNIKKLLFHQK
Sequence of DNA dC->dU-editing enzyme APOBEC-3G (Homo sapiens) (Q9HC16 whole entry, looked up): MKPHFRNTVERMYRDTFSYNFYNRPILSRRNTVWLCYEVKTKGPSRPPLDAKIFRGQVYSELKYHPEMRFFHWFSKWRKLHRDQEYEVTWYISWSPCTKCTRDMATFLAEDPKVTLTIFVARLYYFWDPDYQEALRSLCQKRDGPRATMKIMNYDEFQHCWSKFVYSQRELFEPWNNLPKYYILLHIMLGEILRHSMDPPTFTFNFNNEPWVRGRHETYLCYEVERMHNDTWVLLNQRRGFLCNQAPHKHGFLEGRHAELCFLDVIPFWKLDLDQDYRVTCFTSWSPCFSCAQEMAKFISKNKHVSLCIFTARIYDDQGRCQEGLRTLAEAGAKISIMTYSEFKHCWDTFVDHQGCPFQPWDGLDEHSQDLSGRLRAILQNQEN
Sequence of Pyruvate kinase (Leishmania mexicana) (Q27686 2-499 E452W): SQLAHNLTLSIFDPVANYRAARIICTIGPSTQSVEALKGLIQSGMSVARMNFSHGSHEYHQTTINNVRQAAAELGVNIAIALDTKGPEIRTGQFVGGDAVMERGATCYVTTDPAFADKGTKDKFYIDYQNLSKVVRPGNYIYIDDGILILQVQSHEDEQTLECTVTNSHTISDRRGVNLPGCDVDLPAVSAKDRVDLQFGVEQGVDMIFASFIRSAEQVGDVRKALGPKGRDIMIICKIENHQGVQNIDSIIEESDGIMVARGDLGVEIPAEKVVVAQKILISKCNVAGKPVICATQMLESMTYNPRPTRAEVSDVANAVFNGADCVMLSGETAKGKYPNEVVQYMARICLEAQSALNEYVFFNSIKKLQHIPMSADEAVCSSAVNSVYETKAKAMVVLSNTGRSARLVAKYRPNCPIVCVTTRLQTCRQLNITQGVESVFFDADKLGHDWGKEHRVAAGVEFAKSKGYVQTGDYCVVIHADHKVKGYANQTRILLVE
Sequence of Guanine nucleotide-binding protein G(i) subunit alpha-1 (Homo sapiens) (P63096 whole entry, looked up): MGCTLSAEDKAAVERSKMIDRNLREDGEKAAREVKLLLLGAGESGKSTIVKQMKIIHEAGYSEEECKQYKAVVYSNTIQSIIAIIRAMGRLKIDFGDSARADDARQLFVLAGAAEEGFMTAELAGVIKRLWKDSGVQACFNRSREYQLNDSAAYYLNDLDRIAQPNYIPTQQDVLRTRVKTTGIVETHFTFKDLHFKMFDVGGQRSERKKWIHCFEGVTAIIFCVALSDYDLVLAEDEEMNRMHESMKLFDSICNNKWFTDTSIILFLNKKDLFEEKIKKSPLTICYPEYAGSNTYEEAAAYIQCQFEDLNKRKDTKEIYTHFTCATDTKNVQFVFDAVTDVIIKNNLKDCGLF

With `C[C@@]12C(=O)OC(=O)[C@@]1(C)[C@@H]1CC[C@@H]2O1`, the Potency in test [1] and in [2] was > 46 µM (inactive) in each case. For the same compound, the Potency entry in test [3], in [4], in [5], in [6], in test [7] and in test [8] was “inactive” throughout.

For the compound `CCOC(=O)[C@@]12C[C@@H]1/C(=N/O)c1ccccc1O2`, the activity change, negative = inhibition in [9] (at 38 µM (top of the series)) is -6.63% (inactive); in test [11] (at 38 µM (top of the series)), -7.55% (inactive). In addition, the Potency is 3.98 µM (active) and 316 nM (active) in [10]; > 46 µM (inactive) in test [1]; > 46 µM (inactive) in [2]. Moreover, the activity, negative = inhibition in test [12] (at 38 µM (top of the series)) is -6.6% (inactive). In addition, the Potency entry in [13], in test [3], in test [15], in test [16], in test [5] and in test [6] was “inactive” each time. Moreover, the Potency result in test [7] and in [8] was “inactive” each time. Moreover, the compound was called inactive in test [14], in [17] and in test [18].

As for `COc1cc(CNC(=O)CCCC/C=C\C(C)C)ccc1O`, the activity change, negative = inhibition in [9] (at 17.2 µM (top of the series)) was 7.68% (inactive); in test [11] (at 17.2 µM (top of the series)), -1.65% (inactive). In addition, the Potency in test [10] was 1.58 µM (active) and 2 µM (active) and 3.16 µM (active); in test [1], > 20.6 µM (inactive) and > 46 µM (inactive); in test [2], > 20.6 µM (inactive) and > 46 µM (inactive); in test [19] it was 7.94 µM (active) and 6.31 µM (active). Besides, in test [12] (at 17.2 µM (top of the series)), the activity, negative = inhibition is -15.5% (inactive). In addition, the Potency result in test [13], in [3], in test [4], in test [6], in test [7] and in [8] was “inactive” in each case.

With `CCn1ccnc1C[C@@H]1COc2ccccc2O1`, the activity change, negative = inhibition in [9] (at 38 µM (top of the series)) was -10% (inactive); in test [11] (at 38 µM (top of the series)), -4.02% (inactive). Moreover, the Potency in test [10] is 15.8 µM (active); in test [1], > 46 µM (inactive); in test [2] it was > 46 µM (inactive). Besides, the activity, negative = inhibition in test [12] (at 38 µM (top of the series)) is -3.71% (inactive). For the same compound, the Potency result in [13], in test [3], in test [15], in [16], in [6] and in test [7] was “inactive” each time. Besides, the Potency entry in test [8] is “inactive”. Besides, the call in test [14], in test [17] and in [18] was inactive.

For `C[C@@H](CC(=O)O)[C@@H](N)C(=O)O`, the Potency in [1] and in test [2] was > 46 µM (inactive) throughout. Moreover, the Potency entry in test [13], in [3], in test [6], in test [7] and in test [8] was “inactive” throughout. The activity change, negative = inhibition in [20] was -3.19% (inactive). In addition, the max response in test [20] (setting [21]) is -10.3%; in test [20] (setting [22]), -14.3%.

Turning to `C[C@H](CCC(=O)O)[C@H]1CC[C@H]2[C@H]3C(CC[C@]12C)[C@@]1(C)CC[C@@H](O)C[C@H]1C[C@H]3O` (stereo partly specified), the activity change, negative = inhibition in test [20] was -7.53% (inactive). Moreover, the values for the max response in test [20] (setting [21]) and in [20] (setting [22]) were 14.2% and 5.28%, respectively. The Potency entry in test [5], in test [6], in test [7] and in test [8] was “inactive” each time.
